The nature of assay [1]: E. coli DRC41 culture turbidity changes, primary screen, E. coli filamentation inducer project, strain DRC41, OD650, 48 h (AID 1152).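 Note: E. coli MC1000 strain DRC41 lacking acrAB efflux pump and sulA.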 The note with it: E. coli DRC41 (acrAB sulA), higher = more signal, called active from +8 up or from −8 down.
Assay [2] in a line: small-molecule binders of probe aLefty1, primary screen, biochemical, small-molecule microarray, 635/667 nm fluorescence (AID 1153).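 Note: score merges spot fluorescence with signal-to-noise ratio from the scanned slide images.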 The note with it: higher = more signal.
A short description of assay [3]: PSAC antagonists in infected red cells, primary screen, cell-based, P. falciparum Indochina, OD700, 1 h (AID 1154). The note with it: P. falciparum Indochina infected RBC osmotic lysis, higher = more signal, called active from +8 up or from −8 down.
A short description of assay [4]: PSAC antagonists in infected red cells, primary screen, cell-based, P. falciparum Indochina, OD700, 2 h (AID 1155).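 Note: lysis reports solute entry through the parasite surface anion channel PSAC; channel blockers reduce lysis of infected cells.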 Conditions: P. falciparum Indochina infected erythrocytes, osmotic lysis OD700; higher = more signal, called active from +8 up or from −8 down.
The nature of assay [5]: osmotic lysis modulators in infected erythrocytes, primary screen, PSAC antagonist project, cell-based, P. falciparum Indochina, OD700, 3 h (AID 1156). The note with it: higher = more signal, called active from +8 up or from −8 down.
A short description of assay [6]: PSAC antagonists in infected red cells, primary screen, cell-based, P. falciparum Indochina, OD700, 18 h (AID 1157). The note with it: P. falciparum Indochina infected erythrocytes, osmotic lysis OD700, 18 h; higher = more signal, called active from +8 up or from −8 down.
Assay [7] in a line: modulators of S6 phosphorylation in cells, primary screen, cell-based, A549, cytoblot, luminescence, serum-stimulated (AID 1158).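 Note: serum-stimulated A549 lung adenocarcinoma cells; signal is phosphorylated S6 detected by cytoblot immunostaining with HRP secondary.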 The note with it: A549 phospho-S6 cytoblot, 5 h, higher = more signal.
The target of assay [8] is NADPH oxidase 2 (Homo sapiens) (UniProt P04839). Description: NOX2-dependent H2O2 signal modulators, primary screen, NOX inhibitor project, cell-based, HEK293-NOX2, PMA-stimulated, Amplex Red fluorescence (AID 1159). Note: test concentration not given here. Conditions: 45 min, higher = more signal, called active from +8 up or from −8 down.
Chain of NADPH oxidase 2 (Homo sapiens) (P04839 whole entry, looked up): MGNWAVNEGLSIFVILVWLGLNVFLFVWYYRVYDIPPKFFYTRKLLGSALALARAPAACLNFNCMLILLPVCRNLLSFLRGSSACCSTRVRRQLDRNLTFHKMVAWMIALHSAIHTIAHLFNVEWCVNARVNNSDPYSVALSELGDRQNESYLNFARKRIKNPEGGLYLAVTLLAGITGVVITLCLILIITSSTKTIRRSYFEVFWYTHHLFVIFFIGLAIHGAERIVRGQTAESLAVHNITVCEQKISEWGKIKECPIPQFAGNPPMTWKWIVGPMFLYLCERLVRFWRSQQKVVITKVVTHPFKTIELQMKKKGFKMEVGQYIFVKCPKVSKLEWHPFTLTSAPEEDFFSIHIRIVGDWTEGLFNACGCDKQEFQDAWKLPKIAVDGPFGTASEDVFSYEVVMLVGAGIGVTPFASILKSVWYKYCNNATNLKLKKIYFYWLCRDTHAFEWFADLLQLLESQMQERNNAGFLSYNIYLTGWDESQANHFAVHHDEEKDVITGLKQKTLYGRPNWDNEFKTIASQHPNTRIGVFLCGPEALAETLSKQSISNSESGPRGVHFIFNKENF
For assay [9], the target named is NADPH oxidase 4 (Homo sapiens) (UniProt Q9NPH5). Description: NOX4-dependent H2O2 signal modulators, primary screen, NOX inhibitor project, cell-based, HEK293-NOX4, tetracycline-induced, Amplex Red fluorescence (AID 1160). Conditions: 45 min, higher = more signal, called active from +8 up or from −8 down.
Chain of NADPH oxidase 4 (Homo sapiens) (Q9NPH5 whole entry, looked up): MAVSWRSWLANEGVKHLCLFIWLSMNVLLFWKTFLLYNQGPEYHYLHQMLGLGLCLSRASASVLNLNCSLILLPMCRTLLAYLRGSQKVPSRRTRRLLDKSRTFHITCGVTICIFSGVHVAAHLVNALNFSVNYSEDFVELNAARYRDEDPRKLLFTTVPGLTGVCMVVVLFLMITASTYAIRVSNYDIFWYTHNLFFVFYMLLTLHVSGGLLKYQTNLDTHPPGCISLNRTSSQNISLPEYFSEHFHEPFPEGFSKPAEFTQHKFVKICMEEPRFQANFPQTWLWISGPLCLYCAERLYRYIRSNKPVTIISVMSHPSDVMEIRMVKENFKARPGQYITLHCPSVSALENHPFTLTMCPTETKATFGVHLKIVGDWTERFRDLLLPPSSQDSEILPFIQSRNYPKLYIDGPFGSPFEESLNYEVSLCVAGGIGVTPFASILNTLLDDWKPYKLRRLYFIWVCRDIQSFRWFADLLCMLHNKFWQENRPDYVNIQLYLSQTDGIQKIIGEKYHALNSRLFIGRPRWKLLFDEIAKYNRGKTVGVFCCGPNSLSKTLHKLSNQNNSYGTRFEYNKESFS
The target in assay [10] is NADPH oxidase 5 (Homo sapiens) (UniProt Q96PH1). Description: NOX5-dependent H2O2 signal modulators, primary screen, NOX inhibitor project, cell-based, HEK293-NOX5, Amplex Red fluorescence (AID 1161). The note with it: HEK293-NOX5, ionomycin, 45 min, higher = more signal.
Chain of NADPH oxidase 5 (Homo sapiens) (Q96PH1 whole entry, looked up): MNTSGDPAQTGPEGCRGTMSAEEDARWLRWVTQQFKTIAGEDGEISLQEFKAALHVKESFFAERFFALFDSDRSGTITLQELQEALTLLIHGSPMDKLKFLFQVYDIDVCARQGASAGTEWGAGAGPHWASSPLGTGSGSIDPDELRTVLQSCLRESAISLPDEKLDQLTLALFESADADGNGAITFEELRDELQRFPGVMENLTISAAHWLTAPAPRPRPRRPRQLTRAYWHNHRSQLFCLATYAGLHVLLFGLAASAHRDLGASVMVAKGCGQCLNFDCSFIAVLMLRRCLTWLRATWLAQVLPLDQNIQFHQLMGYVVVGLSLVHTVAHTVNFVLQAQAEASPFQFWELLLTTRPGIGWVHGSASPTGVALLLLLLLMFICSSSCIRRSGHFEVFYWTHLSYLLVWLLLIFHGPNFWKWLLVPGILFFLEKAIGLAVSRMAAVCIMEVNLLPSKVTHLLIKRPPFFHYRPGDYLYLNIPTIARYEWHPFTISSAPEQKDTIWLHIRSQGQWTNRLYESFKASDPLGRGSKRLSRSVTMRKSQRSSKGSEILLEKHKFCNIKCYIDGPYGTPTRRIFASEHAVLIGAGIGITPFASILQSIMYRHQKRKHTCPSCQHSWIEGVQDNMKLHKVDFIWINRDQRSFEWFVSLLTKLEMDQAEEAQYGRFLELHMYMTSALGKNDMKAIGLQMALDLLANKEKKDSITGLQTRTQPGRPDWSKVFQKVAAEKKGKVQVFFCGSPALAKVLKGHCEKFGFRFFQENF
Assay [11] in a line: A549 cell viability effects, profiling panel, calcein-AM fluorescence, 48 h, basal (AID 1162). Note: test concentration not given here. The note with it: higher = more signal.
Assay [12] in a line: adipocyte viability effects, profiling panel, cell-based, 3T3-L1 adipocytes, calcein-AM fluorescence, 48 h, basal (AID 1163). Note: test concentration not given here. Conditions: 3T3-L1 adipocytes viability, higher = more signal.
Assay [13] in a line: HepG2 cell viability effects, profiling panel, calcein-AM fluorescence, 48 h, basal (AID 1164). Note: test concentration not given here. The note with it: higher = more signal.
Assay [14] is described as follows: MM1S cell viability effects, profiling panel, calcein-AM fluorescence, 48 h, basal (AID 1165).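 Note: viability of MM1S multiple myeloma cells under basal unstimulated conditions; test concentration not given here.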 The note with it: higher = more signal.
The nature of assay [15]: basal RPMI8226 viability, no added stimulus, profiling panel, cell-based, calcein-AM fluorescence, 48 h, PK04 Diversity Set (AID 1166).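 Note: cells grown under basal conditions without added stimulus; test concentration not given here.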 Conditions: RPMI8226 myeloma viability, higher = more signal.
Assay [16] is described as follows: basal HepG2 mitochondrial membrane potential changes, profiling panel, cell-based, JC-1 fluorescence, 24 h, 100 nL compound (AID 1167). Note: test concentration not given here. Conditions: higher = more signal.
A short description of assay [17]: basal 3T3-L1 adipocyte mitochondrial potential changes, profiling panel, cell-based, JC-1 fluorescence, 3T3-L1 adipocytes, 24 h, 100 nL compound (AID 1168). Note: test concentration not given here. The note with it: JC-1 mitochondrial fluorescence, higher = more signal, called active from +8 up or from −8 down.
Assay [18] can be described thus: basal RPMI8226 mitochondrial membrane potential changes, profiling panel, cell-based, JC-1 fluorescence, 24 h, 100 nL compound (AID 1169). Note: test concentration not given here. The note with it: RPMI8226 myeloma, JC-1 mitochondrial potential fluorescence, higher = more signal.
Assay [19] in a line: basal MM1S mitochondrial membrane potential changes, profiling panel, cell-based, JC-1 fluorescence, 24 h, 100 nL compound (AID 1170). Note: test concentration not given here. The note with it: higher = more signal.
The nature of assay [20]: A549 lung cancer cell viability effects, profiling panel, resazurin fluorescence, 24 h, PK04 Diversity Set (AID 1171). Note: test concentration not given here. Conditions: higher = more signal, called active from +8 up or from −8 down. Background: Alamar Blue is a resazurin reagent that responds to reducing activity.

Molecules are shown by their SMILES. The source made the active and inactive calls.

`CC(C)=CCCC(C)=CC(O)C1C=CC2C(=O)N(c3ccccc3)C(=O)C2N1Nc1ccccc1` (stereo not given): the z-score in [1] was -1.8 (inactive); in [3], 1.37 (inactive); in assay [4] it was 1.4 (inactive); in [5], 1.09 (inactive); in assay [6] it was 1.27 (inactive); in assay [7], -1.29. The z-score in assay [8] was -1.26 (inactive); in assay [9] it was -4.03 (inactive); in [10], -2.54; in [11] it was -0.846; in [12], -1.34; in assay [13], -0.731. Moreover, the z-score in assay [14] is -1.77; in [15], -1.02; in assay [16] it was -2; in assay [17] it was 0.224 (inactive); in [18], -0.222; in [19], -0.236. Further, the z-score in assay [20] is -0.518 (inactive). The composite z-score in assay [2] worked out at 0.805.

For the molecule `COC(=O)[C@@]1(Cc2ccccc2)[C@H]2c3cc(C(=O)N(C)C)n(Cc4cc(C)n(C)n4)c3C[C@H]2CN1C(=O)c1ccccc1`, the z-score in assay [1] was -1.85 (inactive); in [3], 1.11 (inactive); in assay [4], 0.234 (inactive); in [5] it was 0.452 (inactive); in [6] it was 0.396 (inactive); in [7], 0.251. Further, the z-score in assay [8] was 0.904 (inactive); in assay [9] it was -0.925 (inactive); in assay [10] it was -2.11; in assay [11], -0.997; in assay [12], 0.461; in [13], 0.0271. Further, the z-score in [14] was -0.47; in [15], -0.965; in [16] it was 1.17; in assay [17], -1.24 (inactive); in assay [18], -0.0807; in assay [19], 0.0916. Also, the z-score in [20] is -0.236 (inactive). The same molecule displayed a composite z-score in [2] of 0.33.

Regarding `CN(C)CCCNC(=O)[C@@]1(Cc2ccccc2I)c2ccccc2C(=O)N(Cc2ccccc2C(F)(F)F)[C@H]1c1ccc(CO)cc1`, the z-score is -2.14 (inactive) in [1]; 11.8 (active) in assay [3]; 1.49 (inactive) in [4]; -0.231 (inactive) in assay [5]; 0.649 (inactive) in assay [6]; -0.349 in assay [7]. Besides, the z-score in [8] is -10 (active); in assay [9], -4.55 (inactive); in assay [10], -4.63; in assay [11] it was -2.7; in [12], -0.469; in assay [13], -5.13. Further, the z-score is -3.8 in assay [14]; -4.33 in assay [15]; -1.04 in [16]; 0.64 (inactive) in [17]; -0.98 in [18]; -2.43 in assay [19]. For the same molecule, in [20], the z-score was -5.93 (inactive). In assay [2], the composite z-score was -0.0536.

In the case of `COC(=O)c1c(CC[C@@H](CO)NC(=O)N[C@@H](Cc2ccccc2)Cn2cc(C3(O)CCCCC3)nn2)oc(C(C)=O)c1C(=O)OC`, the z-score in [1] was 1.27 (inactive); in [3] it was 2.27 (inactive); in assay [4], 0.566 (inactive); in assay [5] it was 0.999 (inactive); in assay [6], 0.312 (inactive); in assay [7], 1.93. Besides, the z-score in assay [8] is -5.26 (inactive); in assay [9], -2.18 (inactive); in assay [10] it was -4.82; in assay [11], 0.548; in assay [12], 2.01; in [13], -0.889. Also, the z-score in assay [14] was 0.513; in [15], -1.69; in assay [16] it was 0.384; in assay [17], 0.349 (inactive); in assay [18], -0.614; in assay [19] it was -0.403. Besides, in assay [20], the z-score was 0.215 (inactive). The molecule also registered a composite z-score in assay [2] of 0.101.

Regarding `C=CCOC(=O)[C@H]1[C@@H]2C(=O)O[C@@H](c3ccccc3)[C@@H](c3ccccc3)N2[C@@H](c2ccc(OCCOC(=O)[C@@H]3C[C@@H]4C(=O)NCC(=O)N4[C@@H]3c3ccc(O)cc3)cc2)[C@]12C(=O)Nc1ccccc12`, the z-score was 2.47 (inactive) in assay [1]; 1.77 (inactive) in [3]; -0.0123 (inactive) in assay [4]; 0.708 (inactive) in assay [5]; -0.513 (inactive) in [6]; 1.14 in assay [7]. The z-score in assay [8] is 2.07 (inactive); in assay [9] it was 1.31 (inactive); in [10], 1.1; in [11], 0.422; in [12] it was 0.905; in [13], 1.49. In addition, the z-score in assay [14] was -0.459; in assay [15], 0.776; in [16] it was -1.35; in assay [17], -0.577 (inactive); in [18], -0.831; in assay [19], -1.12. The z-score in assay [20] is 0.677 (inactive). Besides, in assay [2], the composite z-score was determined as 0.3.

Take `O=C1N(CCS(=O)(=O)c2ccccc2)c2ccccc2C[C@@]12COC(c1ccc(OCCCO)cc1)=N2`: the z-score is -2.43 (inactive) in [1]; 23.6 (active) in [3]; 8.71 (active) in assay [4]; 2.58 (inactive) in assay [5]; 0.764 (inactive) in [6]; -0.616 in [7]. The z-score in assay [8] is 0.759 (inactive); in [9] it was 1.04 (inactive); in assay [10], -0.312; in [11], -0.683; in assay [12] it was 0.294; in assay [13], -1.48. Also, the z-score in assay [14] is -2.06; in assay [15], -0.517; in [16], -2.09; in assay [17] it was 0.7 (inactive); in assay [18] it was -1.06; in [19], -0.554. Moreover, the z-score in assay [20] was -0.455 (inactive). The molecule further displayed a composite z-score in [2] of 0.0804.

As to `N#Cc1ccc(NN2C(C(O)C3CCCCC3)C=CC3C(=O)N(c4ccccc4)C(=O)C32)cc1` (stereo not given), the z-score in [1] was -1.35 (inactive); in [3], 13.2 (active); in assay [4] it was 2.67 (inactive); in assay [5], 3.79 (inactive); in [6] it was 1.49 (inactive); in assay [7] it was -0.911. Moreover, the z-score is -2.02 (inactive) in assay [8]; -3.88 (inactive) in [9]; -3.01 in [10]; -0.669 in [11]; -0.515 in assay [12]; 0.595 in [13]. The z-score in [14] was -0.185; in assay [15] it was -0.32; in assay [16] it was -2.19; in assay [17], -2.17 (inactive); in assay [18] it was 0.234; in assay [19], 0.318. Besides, the z-score in assay [20] was -0.609 (inactive). The molecule further showed a composite z-score in [2] of 0.545.

With `O=c1cccc(CCc2ccccc2)o1`, the z-score in [1] was -1.21 (inactive); in assay [3] it was 1.83 (inactive); in assay [4], 0.584 (inactive); in assay [5], -0.13 (inactive); in assay [6], 0.339 (inactive); in assay [7] it was -0.467. For the same molecule, the z-score in assay [8] is 0.378 (inactive); in assay [9] it was 0.12 (inactive); in assay [10] it was -0.339; in assay [11] it was -0.0082; in assay [12], -0.519; in assay [13], 0.926. Also, the z-score in [14] is -0.441; in assay [15], -0.709; in [16], -0.903; in assay [17], -0.352 (inactive); in assay [18], -0.976; in assay [19], 0.226. For the same molecule, in [20], the z-score is -0.574 (inactive). In assay [2], this molecule registered a composite z-score of -0.15.

In the case of `Cc1cc(C)cc(N2C(=O)CS(=O)(=O)C2c2cccc([N+](=O)[O-])c2)c1` (stereo not given), the z-score was 0.469 (inactive) in assay [1]; 0.548 (inactive) in assay [3]; -0.385 (inactive) in assay [4]; 0.809 (inactive) in assay [5]; -1.48 (inactive) in assay [6]; 1.48 in assay [7]. Besides, the z-score in assay [8] is 0.316 (inactive); in [9] it was 0.227 (inactive); in [10], 1.63; in [11] it was 1.26; in assay [12], 0.869; in assay [13], 1.41. Moreover, the z-score was 0.871 in assay [14]; 1.47 in assay [15]; 0.994 in assay [16]; 0.76 (inactive) in assay [17]; -0.327 in [18]; -0.744 in assay [19]. Further, in [20], the z-score was -0.913 (inactive). This molecule also yielded a composite z-score in assay [2] of 1.33.

The values are drawn from PubChem BioAssay.
